The list is not random: actives were taken first. Their share in the collection is about 3.5%.
GPR151 activ = activates the human receptor GPR151. Q8TDV0. PathHunter beta-arrestin GPR151 cells, luminescence. activation, % at 11.2 µM. 650,000 tested, 1% active. AID 1508602; in the data active = activation above about 4.9%
TEAD-YAP block = TEAD-YAP interaction inhibition. HEK-TIYL cells, TEAD-Gal4/YAP UAS-luciferase luminescence. AID 1259422. inhibition, % at 9.12 µM. 640,000 tested, 1.4% active; in the data active = inhibition above about 32%
FBW7 act = activators of human E3 ligase FBW7; Q969H0; AlphaScreen FBW7–phospho-cyclin E peptide binding, activator screen; normalized activity (activation), % at 26.1 µM; 650,000 tested, 0.13% active; AID 1259310; in the data active = normalized activity above about 1.9%;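 note: purified mutant Fbw7 with reduced substrate affinity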
MITF primary = blocks human microphthalmia-associated transcription factor; 650,000 tested, 0.91% active; inhibition, % at 2.6 µM; AlphaScreen MITF homodimerization, bead proximity signal; AID 1259374; O75030; in the data active = inhibition above about 50%
Target sequence (O75030 whole entry, looked up): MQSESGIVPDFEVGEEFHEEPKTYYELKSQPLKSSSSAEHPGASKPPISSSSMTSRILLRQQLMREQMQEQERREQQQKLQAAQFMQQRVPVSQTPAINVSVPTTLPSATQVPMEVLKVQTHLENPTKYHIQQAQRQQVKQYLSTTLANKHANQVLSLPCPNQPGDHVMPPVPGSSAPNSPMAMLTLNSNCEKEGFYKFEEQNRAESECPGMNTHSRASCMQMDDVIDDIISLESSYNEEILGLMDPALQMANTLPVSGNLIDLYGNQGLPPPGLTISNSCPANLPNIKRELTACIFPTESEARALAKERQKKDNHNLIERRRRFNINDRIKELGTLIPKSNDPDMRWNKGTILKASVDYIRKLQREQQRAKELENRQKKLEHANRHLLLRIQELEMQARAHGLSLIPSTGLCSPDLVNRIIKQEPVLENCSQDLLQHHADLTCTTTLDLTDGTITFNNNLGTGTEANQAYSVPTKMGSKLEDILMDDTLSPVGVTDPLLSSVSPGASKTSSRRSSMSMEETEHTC
GPR151 confirm = human GPR151 activation, confirmation screen. AID 1508609. activation, % at 11.2 µM. GPR151 PathHunter beta-arrestin cells, luminescence, 90 min; % of EA-reagent control over plate median. 6,700 tested, under 10 active. shares compounds with GPR151 activ;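 active = mean percent activation across replicates above the confirmation screen cutoff of 4.91%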
GPR119 ag = counter-screen for GPR151 activators: effect on human GPR119. shares compounds with GPR151 activ. GPR119 PathHunter beta-arrestin cells, luminescence, 90 min; 0 = compound-well median, 100 = enzyme-acceptor control. activation, % at 11.2 µM. 6,700 tested, 0.3% active. AID 1508611;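 active = mean percent activation in the counterscreen above 29.09%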;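 note: counterscreen on off-target GPR119 to flag nonselective hits from the GPR151 activator screen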
A number is an active result; n = inactive; x = no result given.

SMILES	GPR151 activ	TEAD-YAP block	FBW7 act	MITF primary	GPR151 confirm	GPR119 ag
COc1ccc(C(=O)NNC(=O)c2ccc(Oc3ccc(C(=O)NNC(=O)c4ccc(OC)cc4)cc3)cc2)cc1	n	n	n	n	x	x
CCOc1ccc(-n2nc(C(=O)Nc3ccc(C(C)C)cc3)c3ccccc3c2=O)cc1	n	n	n	n	x	x
O=C(/C=C/c1ccco1)Nc1ccc(S(=O)(=O)N2CCCCC2)cc1	13	n	n	n	n	n
O=C(Nc1cccc(-c2ccc(N3CCCCCC3)nn2)c1)c1cccs1	n	n	n	n	x	x
CC(NC(=O)CCl)c1ccc(F)cc1F (configuration not stated)	5.2	n	n	n	n	n
O=C(CS(=O)(=O)c1ccccc1)Nc1nc(-c2ccc(F)cc2)cs1	9.7	n	n	n	n	n
CCNS(=O)(=O)c1ccc(NC(=O)Nc2cccc([N+](=O)[O-])c2)cc1	13	n	n	n	n	n
CCOC(=O)c1ccc(NC(=O)/C(=C\c2ccc([N+](=O)[O-])cc2)NC(=O)c2ccco2)cc1	6.2	n	n	n	n	n
O=C(CN1CCCC1)Nc1ccc(N2CCCCC2)cc1	n	n	n	n	x	x
O=C(Nc1ccc2ccccc2c1)c1ccc(Cl)cc1	5.2	n	n	n	n	n
CCN(CC)CCNC(=O)c1nn(-c2ccccc2OC)c(=O)c2ccccc12	n	n	n	n	x	x
O=c1cc(-c2ccc(O)cc2)oc2cc(O[C@@H]3O[C@H](CO)[C@@H](O)[C@H](O)[C@H]3O[C@@H]3OC[C@](O)(CO)[C@H]3O)cc(O)c12	8.2	n	n	n	n	n
Cc1n[nH]c(C)c1CN(C)C(=O)CCCn1nnnc1CN1CCC(C)CC1	n	n	n	n	x	x
Cc1nc(C#N)c(N/N=C/C=C/c2ccccc2)o1	n	n	n	n	x	x
O=C(CCN1C(=O)c2cccc3cccc(c23)C1=O)N1CCCCC1	n	n	n	n	x	x
COc1ccc(-n2nc(C(=O)NCc3ccc(F)cc3)c3ccccc3c2=O)cc1	n	n	n	n	x	x
COc1ccccc1C(=O)COC(=O)C1(C)CC1(Cl)Cl (configuration not stated)	7.6	n	n	n	n	n
CCCc1cc(=O)[nH]c(SCC(=O)N2CCN(c3ccccc3OC)CC2)n1	6.7	n	n	n	n	n
COc1cc(OC)c2c(=O)c(-c3ccc4c(c3)OCO4)coc2c1	n	n	n	n	x	x
CC1(C)CC(=O)N(CC(=O)N2CCCCC2)c2ccccc2S1	5.7	n	n	n	n	n
CCCSc1nc2c(c(=O)[nH]c(=O)n2C)n1CC(O)Oc1cccc2ccccc12 (configuration not stated)	6.2	n	n	n	n	n
S=C1NC2(CCCCC2)N=C1c1ccccc1	8.1	n	n	n	n	n
COCCCN1C(=O)C(=O)/C(=C(\O)c2ccc(C)cc2)C1c1ccc(F)cc1 (configuration not stated)	7.6	n	n	n	n	n
C#CCOC(=O)CCCC(=O)Nc1cccc(C)c1	n	n	n	n	x	x
Cc1cc(C)nc(/N=C(\NC(=O)C(F)(F)F)N2CCc3ccccc3C2)n1	n	n	n	n	x	x
SMILES	GPR151 activ	TEAD-YAP block	FBW7 act	MITF primary	GPR151 confirm	GPR119 ag
Cc1ccc(NC(=O)C2(N(Cc3ccco3)C(=O)Cc3nc(N)n[nH]3)CCCCC2)cc1	n	n	n	n	x	x
COCCNC(=O)C1CCC(CNS(=O)(=O)c2ccc(OC)cc2)CC1 (configuration not stated)	6.0	n	n	n	n	n
CC1(C)N=C(N)N=C(N)N1c1ccc(F)cc1	n	n	n	n	x	x
COc1ccc(/C=C2\N=C(c3ccccc3OC)OC2=O)c(OC)c1	6.5	n	n	n	n	n
Cc1n[nH]c(C)c1CCC(=O)N/N=C/C=C/c1ccccc1	6.5	n	n	n	n	n
C/C(=N/NC(=O)c1cc(C)oc1C)c1ccc2ccccc2c1	n	n	n	n	x	x
COc1cc(I)cc(CNc2ccc(F)cc2)c1O	5.4	n	n	n	n	n
COc1ccc(-c2cc(N3CCCN(C)CC3)ncn2)cc1	n	n	n	n	x	x
C/C(N)=C(/C#N)C(=O)CSc1nnnn1-c1cc(C)ccc1C	n	n	n	n	x	x

Compound activity as filed in PubChem BioAssay.
